Source: PubChem BioAssay AID1654 (Sanford-Burnham Center for Chemical Genomics, 2009)
Out of some 290,000 compounds screened, about 1,500 (0.52%) were called active. No stated cut-off is given here; in the data, active means inhibition above about 50%; inactive means the rest. The full list was thinned out, with actives kept by preference.

The compounds below were run against Dual specificity protein phosphatase 3 (Homo sapiens) (UniProt P51452) (assay: inhibition of human DUSP3 activity – biochemical, absorbance, uHTS, primary screen (AID 1654)). Details: recombinant VHR phosphatase, pNPP absorbance, at 13.3 µM, stronger effect = higher value.
Dual specificity protein phosphatase 3 (Homo sapiens), sequence (P51452 whole entry, looked up): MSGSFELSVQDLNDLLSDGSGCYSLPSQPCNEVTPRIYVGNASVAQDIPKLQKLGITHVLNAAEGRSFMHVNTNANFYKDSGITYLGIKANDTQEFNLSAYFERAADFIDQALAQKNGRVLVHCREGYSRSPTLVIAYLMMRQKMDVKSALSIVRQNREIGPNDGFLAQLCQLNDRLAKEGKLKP

Row | Compound | inhibition
1 | Cc1ccc(CS(=O)(=O)CCC(=O)NC2CC2)cc1 | 9.9% (inactive)
2 | CC(=O)N1c2ccc(S(=O)(=O)N3CCC(C(=O)NCc4ccc(F)cc4)CC3)cc2CC1C (stereo unspecified) | 34.4% (inactive)
3 | O=C(O)C(NS(=O)(=O)c1cccc2nsnc12)c1ccccc1 (stereo unspecified) | 13.3% (inactive)
4 | O=C1C(Cl)=C(N2CCOCC2)C(=O)N1c1ccccc1 | 29.6% (inactive)
5 | Cc1ccc(NC(=S)N(CCN2CCCCC2)Cc2ccco2)cc1C | 5.9% (inactive)
6 | Cc1c(CC(=O)NCCCCCC(=O)O)c(=O)oc2cc3occ(-c4ccccc4)c3cc12 | -11% (inactive)
7 | CCOc1cc(/C=C2\C(=N)N3N=C(C)SC3=NC2=O)ccc1OCCOc1ccccc1 | 17.9% (inactive)
8 | CC(=O)c1cccc(NC(=O)C2CCCN2S(=O)(=O)c2cccc3nsnc23)c1 (stereo unspecified) | 54.2% (active)
9 | Cc1ccc(S(=O)(=O)Nc2nc(C)cc(-n3nc(C)cc3C)n2)cc1 | 28.3% (inactive)
10 | CCN(CC)CCNC(=O)Cn1cnc2sc(C)c(S(=O)(=O)N3CCOCC3)c2c1=O | 57.3% (active)
11 | COc1ccc2oc(=O)cc(CN3CCOCC3)c2c1 | -2.3% (inactive)
12 | CN(CC(=O)NCc1ccc(Cl)cc1)S(=O)(=O)c1cccs1 | 21.4% (inactive)
13 | Cc1ccc(S(=O)(=O)N(CC(O)CN2C(=O)NC(C)(C)C2=O)c2cccc([N+](=O)[O-])c2)cc1 (stereo unspecified) | 6.7% (inactive)
14 | CCOC(=O)CC1COCCN1C(=O)c1cc(COc2ccc(F)c(F)c2)on1 (stereo unspecified) | -31.1% (inactive)
15 | C=CCN1C(=NC(=O)COc2ccccc2)SC2CS(=O)(=O)CC21 (stereo unspecified) | 19% (inactive)
16 | CCOc1ccccc1OCCCNCc1ccccc1 | 59.7% (active)
17 | COc1cc2cc(C(=O)N/N=C/c3cccc(OC)c3OC)[nH]c2cc1OC | 58.2% (active)
18 | Cc1cc(/C=C2\SC(=O)N(C)C2=O)c(C)n1-c1cccc(C(=O)O)c1 | 15.5% (inactive)
19 | Cc1ccc(S(=O)(=O)N2CCC(C(=O)N[C@@H](C)C(=O)NCc3ccccc3)CC2)cc1 | 1.5% (inactive)
20 | CN(C(=O)C1CCN(c2ncnc3c2nc2n3CCCCC2)CC1)C1CCCCC1 | 21.1% (inactive)
21 | Cn1c(=O)n(C)c2cc(S(=O)(=O)N3CCCc4ccccc43)ccc21 | 3.5% (inactive)
22 | COc1ccc(CCNC(=O)C2CCCN(S(=O)(=O)c3ccc(OC)cc3)C2)cc1 (stereo unspecified) | -35.9% (inactive)
23 | O=C(NCc1ccco1)C1CCCN(S(=O)(=O)c2cccc3nonc23)C1 (stereo unspecified) | 3.6% (inactive)
24 | CCOc1ccc(CN2CCN(CCCc3ccccc3)C(CCO)C2)cc1 (stereo unspecified) | 8.1% (inactive)

Row | Compound | inhibition
25 | CCOCCCNCc1ccc(OCc2ccc(F)cc2)c(OC)c1 | 23.4% (inactive)
26 | CC1(C)CC(=O)C=C(Nc2ccccc2)C1 | -8.5% (inactive)
27 | CCOc1cc(C)ccc1OCc1nnc(SCC(=O)Nc2cccc(C(=O)O)c2)n1-c1ccccc1 | -8.4% (inactive)
28 | Cc1ccccc1NS(=O)(=O)CCCCC(Cl)(Cl)Cl | 15.4% (inactive)
29 | O=C(c1nnc(-c2ccc(Cl)cc2)o1)C1CCCC1 | 51.3% (active)
30 | Fc1ccc(/C=N/n2c(COc3ccccc3)n[nH]c2=S)cc1 | 26.3% (inactive)
31 | CCOC(=O)c1c(S(=O)(=O)Nc2ccc(CN3CCC(C)CC3)cc2)c(C)n(C)c1C | -22.3% (inactive)
32 | O=C(CNC(=O)c1cccnc1)N/N=C/c1cc(Br)c(O)c(Br)c1 | 52.6% (active)
33 | COC(=O)c1c(C)[nH]c(C(=O)/C=C/c2ccc(Cl)cc2)c1C | -0.3% (inactive)
34 | CCOc1ccc(NC(=O)CN2CCN(CC(=O)Nc3ccc(OC)cc3)CC2)cc1 | -3.3% (inactive)
35 | Cc1cc(C)cc(N(CCC#N)C(=O)CN2C(=O)NC3(CCCC3)C2=O)c1 | -12.4% (inactive)
36 | COc1ccc(NC(=O)C2CCCN(S(=O)(=O)c3cccc4cccnc34)C2)cc1OC (stereo unspecified) | 23.6% (inactive)
37 | Cc1ccc(CS(=O)(=O)CCC(=O)NCc2ccc(F)cc2)cc1 | 57.9% (active)
38 | CCOCCCNCc1cc(Br)ccc1OCC | 3% (inactive)
39 | CCC(=O)Nc1ccc(-c2ccc(N3CCCCC3)nn2)cc1 | -19.8% (inactive)
40 | CCOc1ccc(NC(=S)N2CCC(NC(=O)c3ccccc3)CC2)cc1 | 20.4% (inactive)
41 | COc1cccc2cc(-c3cc(=O)oc4cc(C)c(O)cc34)oc12 | -16.6% (inactive)
42 | CCOC(=O)c1nc(N)sc1C(=O)OCC | 50.8% (active)
43 | CCOC(=O)CCc1c(C)c2ccc(OCc3nn[nH]n3)c(C)c2oc1=O | -7.7% (inactive)
44 | CC(=O)c1cccc(NC(=O)C2CCCN(S(=O)(=O)c3cccc4nonc34)C2)c1 (stereo unspecified) | 50.4% (active)
45 | Cc1c(C(=O)O)nnn1-c1nonc1N | 17.9% (inactive)
46 | COC1=C(N2CCOCC2)C(=O)c2ccccc2C1=O | 57.3% (active)
47 | CC(C)c1ccc(NC2CCCN(C(=O)c3ccncc3)C2)cc1 (stereo unspecified) | 13.7% (inactive)
48 | CCc1ccc(N2CC(C(=O)N3CCCCCC3)CC2=O)cc1 (stereo unspecified) | 30.7% (inactive)

Row | Compound | inhibition
49 | CCc1ccc(N2CC(C(=O)Nc3ccc(S(=O)(=O)Nc4nccs4)cc3)CC2=O)cc1 (stereo unspecified) | -2.6% (inactive)
50 | CC(=O)N1c2ccc(S(=O)(=O)N3CCCC(C(=O)NCc4ccc(Cl)cc4)C3)cc2CC1C (stereo unspecified) | 52.7% (active)
51 | O=C(CNC(=O)c1cccnc1)N/N=C/c1cccnc1 | 17.2% (inactive)
52 | O=C1Nc2cc(C(=O)N3CCN(c4ccc(F)cc4)CC3)ccc2NC1CSCc1cccc(F)c1 (stereo unspecified) | -24.2% (inactive)
53 | CCS(=O)(=O)NCCc1ccc(OC)c(OC)c1 | 3.5% (inactive)
54 | Cc1cc(OC(=O)c2ccc(OC(C)C)cc2)c([N+](=O)[O-])c(=O)[nH]1 | -18% (inactive)
55 | O=c1c2c(-c3ccccc3)ccnc2[nH]n1-c1ccccc1 | 55.5% (active)
56 | COc1ccc(CCNS(=O)(=O)c2ccc(F)cc2)cc1OC | 2.8% (inactive)
57 | Cc1c(C(=O)NC(C)C2CC3CCC2C3)cccc1[N+](=O)[O-] (stereo unspecified) | 54.4% (active)
58 | Cc1cc(C)cc(NC(=O)C2CCCN2S(=O)(=O)c2cccc3cccnc23)c1 (stereo unspecified) | -42.1% (inactive)
59 | Cc1ccc(OCC(=O)OC(C)CN(C)Cc2ccccc2)cc1 (stereo unspecified) | -3.9% (inactive)
60 | Cc1c(CCC(=O)O)c(=O)oc2cc3occ(-c4ccccc4)c3cc12 | -4.9% (inactive)
61 | CC(=O)N1CCCc2cc(S(=O)(=O)N3CCCC(C(=O)NCc4ccc(Cl)cc4)C3)ccc21 (stereo unspecified) | 5.3% (inactive)
62 | Cc1cc(N2C(=O)C(O)=C(C(=O)c3ccc(C)o3)C2c2ccc(OCc3ccccc3)cc2)no1 (stereo unspecified) | 12.3% (inactive)
63 | CC(=O)N1CCN(CC(=O)Nc2ccc(C)c(F)c2)CC1 | 0.1% (inactive)
64 | CCN(CC)c1ccc(/C=N/NC(=O)CNC(=O)c2cccs2)cc1 | 10.2% (inactive)
65 | Cc1ccc(C(=O)N2CCCC2)c(F)c1F | 11.9% (inactive)
66 | CCCCNC(=O)C1CCCN(S(=O)(=O)c2ccc(S(=O)(=O)NCC(C)C)cc2)C1 (stereo unspecified) | 6.5% (inactive)
67 | CCOC(=O)c1c(N)sc(C(C)=O)c1C | 17.4% (inactive)
68 | COc1ccccc1S(=O)(=O)c1c(C)cc(C)[nH]c1=O | 8.8% (inactive)
69 | CCOC(=O)c1sc2nc(C)[nH]c(=O)c2c1C | 21.7% (inactive)
70 | CCOc1ccc(CC(=O)NC2CCN(Cc3ccccc3)CC2)cc1 | 51% (active)
71 | OC(CNCc1ccc2c(c1)OCO2)COc1ccccc1 (stereo unspecified) | 0.8% (inactive)
72 | O=C(C(NS(=O)(=O)c1cccc2nsnc12)c1ccccc1)N1CCN(c2ccccc2)CC1 (stereo unspecified) | -12.8% (inactive)

Row | Compound | inhibition
73 | CCn1c(C(O)c2cc(OC)ccc2OC)nc2ccccc21 (stereo unspecified) | -40.5% (inactive)
74 | COC(=O)c1cc(C(=O)NC(C)C2CC3CCC2C3)cc([N+](=O)[O-])c1 (stereo unspecified) | -11.2% (inactive)
75 | COc1cccc(NC(=O)C2C(c3ccccc3)C2(Cl)Cl)c1 (stereo unspecified) | -7.8% (inactive)
76 | Cc1ccccc1Nc1c([N+](=O)[O-])ccc2nonc12 | 17.2% (inactive)
77 | Cc1cc(C)nc(NNC2=CC(=O)CC(C)(C)C2)n1 | 51.3% (active)
78 | COc1ccc2oc(=O)cc(-c3cc4ccccc4o3)c2c1 | 52.7% (active)
79 | CC1(C)C2CCC1(CS(=O)(=O)NCCc1c[nH]c3ccccc13)C(=O)C2 (stereo unspecified) | -8.1% (inactive)
80 | Cc1cc(C)nc(NS(=O)(=O)c2ccc(N3C(=O)C4CCCCC4C3=O)cc2)n1 (stereo unspecified) | 57.6% (active)
81 | O=C1CCC(C(=O)N2CCCCO2)CN1Cc1cccc(C(F)(F)F)c1 (stereo unspecified) | 23.9% (inactive)
82 | CCc1ccc(-c2cc(C)no2)cc1S(=O)(=O)NCCc1ccc(S(N)(=O)=O)cc1 | 28% (inactive)
83 | N#Cc1c(-c2ccccc2)nc(SCc2ccc([N+](=O)[O-])cc2)[nH]c1=O | 4.1% (inactive)
84 | CCc1ccc(NC(=O)Cn2nnc(C(=O)NCc3ccc(OC)cc3)c2N)cc1 | -1.9% (inactive)
85 | CCc1ccccc1NC(=O)c1ccc2c(c1)CCN2S(C)(=O)=O | -17.9% (inactive)
86 | O=C(Nc1cc(-c2nc3ncccc3o2)ccc1Cl)c1ccco1 | 24% (inactive)
87 | COC(=O)NNC1=CC(=O)CC(C)(C)C1 | 1.2% (inactive)
88 | COc1cc(C(=O)NCc2ccncc2)cc(Br)c1OCc1ccccc1 | 50% (active)
89 | Cc1nc(C)c(-c2nnc(-c3cccc(S(=O)(=O)N(C)C)c3)o2)cc1C(=O)NN | 1% (inactive)
90 | CN(Cc1ccccc1)CC(O)COc1ccc(CNCc2cc3ccccc3s2)cc1 (stereo unspecified) | 55.5% (active)
91 | Cc1cc(-c2nnc(SCC(=O)Nc3ccc(F)cc3)n2N)n[nH]1 | 8% (inactive)
92 | CC1CCN(C(=O)/C(=C\c2ccccc2F)NC(=O)c2ccccc2)CC1 | 18.5% (inactive)
93 | O=C(COc1ccc(Br)cc1F)NC1CCN(Cc2ccccc2)CC1 | 4.7% (inactive)
94 | Cc1cc(C)c(C#N)c(Nc2cccc(Br)c2)n1 | 0.3% (inactive)
95 | CCOc1ccc2c(c1)c(=O)c(S(=O)(=O)c1ccc(C)cc1)cn2CC | 52.5% (active)
96 | O=C(N1CCCCC1)N1CCN(C(=O)N2CCCCC2)CC1 | 17.7% (inactive)
